# Measured values: the supplement of paper PMC12494721
# Counter-ions that a name gives are not always drawn.
# Experiments:
# Conditions in all cases: incubation time: 27 h, anaerobic, 37 °C;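 for the amine columns active = adjusted P below 0.05 in both replicates with a change the same way and a mean fold change under 0.8 or over 1.25; inactive = the rest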
# [1] = tested on: Clostridium sporogenes DSM 1664; assay: growth (OD595) fold change vs plate DMSO controls (fold change (ratio)); higher = more growth
# In short: (§1)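 Absorbance at 595 nm was read after shaking the anaerobic mGAM cultures, which had grown in 96-well plates for 27 h at 37 °C. After blank subtraction and background correction against 20 µM compound solutions in water, a calibration factor of 5 gave OD values. Growth is the fold change against the median of the plate's DMSO controls. Values are the mean of 2 biological replicates, with fold changes above 1.5 set to NA.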
# [2] = tested on: Escherichia coli IAI1; assay: as above
# In short: as §1
# [3] = tested on: Klebsiella aerogenes DSM 30053; assay: as above
# In short: as §1
# [4] = tested on: Ruminococcus gnavus DSM 108212; assay: as above
# In short: as §1
# [5] = tested on: Klebsiella aerogenes DSM 30053; assay: fold change of Histamine concentration vs plate DMSO controls (fold change (ratio)); higher = more amine produced, active = hit call of the paper (significant change in both replicates, either direction)
# In short: (§2)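 In 80 µL wells, cultures of four gut bacterial strains in mGAM started at OD 0.1 before a 1:1 dilution and grew anaerobically at 37 °C for 27 h. Compounds were added to 20 µM final, except sweeteners at 50 µM final. After extraction of whole cultures with cold acetonitrile/methanol plus 0.1% formic acid and centrifugation, amines were measured by LC–triple-quadrupole MS in dynamic MRM mode against external calibration curves, with within-batch drift correction. Values give fold change over DMSO controls on the same plate, averaged across 2 biological replicates.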
# [6] = tested on: Clostridium sporogenes DSM 1664; assay: fold change of Tryptamine concentration vs plate DMSO controls (fold change (ratio)); higher = more amine produced, active = hit call of the paper (significant change in both replicates, either direction)
# In short: as §2
# [7] = tested on: Ruminococcus gnavus DSM 108212; assay: as above
# In short: as §2
# [8] = tested on: Escherichia coli IAI1; assay: fold change of Putrescine concentration vs plate DMSO controls (fold change (ratio)); higher = more amine produced, active = hit call of the paper (significant change in both replicates, either direction)
# In short: as §2
# [9] = tested on: Klebsiella aerogenes DSM 30053; assay: as above
# In short: as §2
# [10] = tested on: Escherichia coli IAI1; assay: fold change of Cadaverine concentration vs plate DMSO controls (fold change (ratio)); higher = more amine produced, active = hit call of the paper (significant change in both replicates, either direction)
# In short: as §2
# [11] = tested on: Klebsiella aerogenes DSM 30053; assay: as above
# In short: as §2
# [12] = tested on: Ruminococcus gnavus DSM 108212; assay: fold change of 2-Phenylethylamine concentration vs plate DMSO controls (fold change (ratio)); higher = more amine produced, active = hit call of the paper (significant change in both replicates, either direction)
# In short: as §2
Structure (SMILES),growth [1],growth [2],growth [3],growth [4],fold change of Histamine concentration [5],fold change of Tryptamine concentration [6],fold change of Tryptamine concentration [7],fold change of Putrescine concentration [8],fold change of Putrescine concentration [9],fold change of Cadaverine concentration [10],fold change of Cadaverine concentration [11],fold change of 2-Phenylethylamine concentration [12]
"CC(C)NC[C@@H](O)COc1ccc(CC(N)=O)cc1 [(R,+) Atenolol] (20 µM)",1.19,1.01,1.12,1.16,0.951 (inactive),1.05 (inactive),1.06 (inactive),1.19 (inactive),1.02 (inactive),0.921 (inactive),1.04 (inactive),1.08 (inactive)
C[C@]12CC[C@@H]3c4ccc(O)cc4CC[C@H]3[C@@H]1CCC2=O [Estrone] (20 µM),1.03,1.02,1.03,1.01,1.07 (inactive),1.06 (inactive),0.894 (inactive),1.04 (inactive),1.02 (inactive),1.02 (inactive),1.01 (inactive),0.884 (inactive)
CCOc1ccc(Cc2nccc3cc(OCC)c(OCC)cc23)cc1OCC [Ethaverine hydrochloride] (20 µM),0.848,0.99,0.954,1.05,1 (inactive),0.945 (inactive),0.935 (inactive),1.05 (inactive),1.01 (inactive),1.03 (inactive),0.982 (inactive),0.895 (inactive)
CCOc1ccc2nc(S(N)(=O)=O)sc2c1 [Ethoxzolamide] (20 µM),0.955,0.957,0.989,0.925,1.04 (inactive),0.934 (inactive),0.994 (inactive),1.27 (inactive),0.997 (inactive),0.981 (inactive),0.989 (inactive),1 (inactive)
CN(C)CCCN1c2ccccc2CCc2ccc(Cl)cc21 [Clomipramine hydrochloride] (20 µM),1.07,0.978,0.972,0.705,1.04 (inactive),1.04 (inactive),0.823 (inactive),0.997 (inactive),1.03 (inactive),1.06 (inactive),0.985 (inactive),0.82 (inactive)
C[C@H](Cc1cc2c(c(C(N)=O)c1)N(CCCO)CC2)NCCOc1ccccc1OCC(F)(F)F [Silodosin] (20 µM),1,1,1.02,1.11,0.918 (inactive),1.08 (inactive),1.01 (inactive),0.941 (inactive),0.992 (inactive),1.02 (inactive),1.02 (inactive),0.999 (inactive)
Cc1nc2ccccn2c(=O)c1CCN1CCC(C(=O)c2ccc(F)cc2)CC1 [Pirenperone] (20 µM),0.963,1.01,1.01,1.05,1.06 (inactive),0.996 (inactive),0.997 (inactive),0.995 (inactive),1.01 (inactive),1.03 (inactive),0.983 (inactive),0.969 (inactive)
CCC(=O)[C@@]1(C)[C@H](C)C[C@H]2[C@@H]3CCC4=CC(=O)C=C[C@]4(C)[C@H]3[C@@H](O)C[C@@]21C [Rimexolone] (20 µM),1.08,0.953,1.01,1.07,1.02 (inactive),0.98 (inactive),1.05 (inactive),0.983 (inactive),1 (inactive),1.01 (inactive),0.991 (inactive),1.04 (inactive)
C[C@]12CC[C@@H]3c4ccc(O)cc4C[C@@H](CCCCCCCCC[S+]([O-])CCCC(F)(F)C(F)(F)F)[C@H]3[C@@H]1CC[C@@H]2O (stereo not given in full) [Fulvestrant] (20 µM),1.25,1.06,1.03,1.13,0.97 (inactive),0.98 (inactive),1.2 (inactive),0.954 (inactive),0.979 (inactive),0.974 (inactive),1.02 (inactive),1.21 (inactive)
NCCCCCC(=O)O [Aminocaproic acid] (20 µM),0.927,1.04,1.04,1.06,0.969 (inactive),1.08 (inactive),1.04 (inactive),1.11 (inactive),0.996 (inactive),0.983 (inactive),1.02 (inactive),1.09 (inactive)
CC/C(=C(\c1ccccc1)c1ccc(OCCN(C)C)cc1)c1ccccc1 [Tamoxifen citrate] (20 µM),1.11,1.06,1.02,–,0.918 (inactive),0.977 (inactive),0.657 (active),1.06 (inactive),0.989 (inactive),1.05 (inactive),1 (inactive),0.738 (inactive)
C[C@H]1COc2c(N3CCN(C)CC3)c(F)cc3c(=O)c(C(=O)O)cn1c23 [Levofloxacin] (20 µM),0.012,0.012,0.11,–,0.107 (active),0.0435 (active),0.755 (active),0.521 (active),0.657 (active),0.226 (active),0.953 (inactive),0.823 (inactive)
O=C1CN(/N=C/c2ccc([N+](=O)[O-])o2)C(=O)N1 [Nitrofurantoin] (20 µM),1.01,0.997,0.868,–,1.07 (inactive),0.931 (inactive),0.808 (inactive),0.729 (active),0.962 (inactive),1.81 (active),0.997 (inactive),0.923 (inactive)
CN(C)c1nc(N(C)C)nc(N(C)C)n1 [Altretamine] (20 µM),0.899,1.05,0.993,0.972,1.08 (inactive),0.977 (inactive),1.06 (inactive),1.15 (inactive),1.04 (inactive),1.01 (inactive),1 (inactive),1.07 (inactive)
CN(C)CCOc1ccc(/C(=C(/CCCl)c2ccccc2)c2ccccc2)cc1 [Toremifene] (20 µM),1.18,1.1,1.15,0.943,0.943 (inactive),1.02 (inactive),0.647 (active),0.998 (inactive),0.975 (inactive),0.98 (inactive),1.04 (inactive),0.871 (inactive)
CC(C)(c1cc(Br)c(O)c(Br)c1)c1cc(Br)c(O)c(Br)c1 (20 µM),0,1.04,1.05,–,0.929 (inactive),0.0166 (active),0.366 (active),0.967 (inactive),1.01 (inactive),0.996 (inactive),1.04 (inactive),0.404 (inactive)
CC1CC(OC(=O)C(O)c2ccccc2)CC(C)(C)C1 (stereo not given) [Cyclandelate] (20 µM),0.937,1.02,1.04,1.02,0.997 (inactive),1.04 (inactive),1.03 (inactive),0.959 (inactive),1.02 (inactive),1.02 (inactive),1.01 (inactive),1.03 (inactive)
Nc1ncn(C2OC(CO)C(O)C2O)c(=O)n1 (stereo not given) [Azacytidine-5] (20 µM),1.02,0.811,0.974,–,1.03 (inactive),0.953 (inactive),0.881 (inactive),0.794 (inactive),1.01 (inactive),1.72 (active),0.985 (inactive),0.935 (inactive)
CC/C=C(\C(=O)N[C@@H]1C(=O)N2C(C(=O)OCOC(=O)C(C)(C)C)=C(COC(N)=O)CS[C@H]12)c1csc(N)n1 [Cefcapene pivoxil hydrochloride monohydrate] (20 µM),0.716,0.786,1.07,–,0.95 (inactive),1.1 (inactive),1.02 (inactive),0.961 (inactive),0.964 (inactive),1.06 (inactive),1.03 (inactive),1.01 (inactive)
CO/N=C(\C(=O)N[C@@H]1C(=O)N2C(C(=O)OC(C)OC(C)=O)=C(COC(N)=O)CS[C@H]12)c1ccco1 (stereo not given in full) [Cefuroxime axetil] (20 µM),0.673,1.18,1.1,–,0.905 (inactive),1.03 (inactive),0.936 (inactive),0.933 (inactive),1.05 (inactive),1.27 (active),1.02 (inactive),0.94 (inactive)
CN(C)CCC[C@@]1(c2ccc(F)cc2)OCc2cc(C#N)ccc21 [Escitalopram oxalate] (20 µM),0.99,0.986,1.11,0.828,1.02 (inactive),0.971 (inactive),1.01 (inactive),1.01 (inactive),1.02 (inactive),0.993 (inactive),1.02 (inactive),0.965 (inactive)
O=C(O)[C@H]1/C(=C/CO)O[C@@H]2CC(=O)N21 [Clavulanate potassium salt] (20 µM),0.883,1.01,0.977,–,1.02 (inactive),1.01 (inactive),0.997 (inactive),0.96 (inactive),1 (inactive),1.05 (inactive),0.998 (inactive),1.02 (inactive)
CC[C@H](C)C(=O)O[C@H]1CCC=C2C=C[C@H](C)[C@H](CC[C@@H]3C[C@@H](O)CC(=O)O3)[C@H]21 [Mevastatin] (20 µM),1.15,1,1.01,1.02,0.995 (inactive),0.988 (inactive),1.02 (inactive),0.998 (inactive),1 (inactive),1.07 (inactive),0.998 (inactive),1.04 (inactive)
COc1ncnc(NS(=O)(=O)c2ccc(N)cc2)c1OC [Sulfadoxine] (20 µM),1,1.01,1.04,1.19,1.02 (inactive),0.997 (inactive),0.985 (inactive),1.01 (inactive),0.997 (inactive),1 (inactive),1.01 (inactive),0.968 (inactive)
